# Measurements reported in PubChem BioAssay AID493012 (Sanford-Burnham Center for Chemical Genomics, 2011).
# Hit rate of the full screen: of about 330,000 compounds, about 930 (0.28%) were called active.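 Rule for the calls: active = inhibition of at least 40% at 20 µM, with no more than 30% in the related APOBEC3A deaminase screen; inactive = the rest.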 The list comes from a sample in which actives are over-represented; it also holds similar structures and randomly drawn compounds.
# Target: DNA dC->dU-editing enzyme APOBEC-3G (Homo sapiens) (UniProt Q9HC16)
# Assay: inhibition of human A3G ssDNA deamination – biochemical, fluorescence, single-stranded DNA substrate, uHTS, primary screen (AID 493012);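 note: plate controls were DMSO wells with A3G for no effect and wells lacking A3G enzyme for full effect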
# Conditions: recombinant A3G, ssDNA deamination FAM/TAMRA fluorescence; at 20 µM; active compounds read high
# Sequence of DNA dC->dU-editing enzyme APOBEC-3G (Homo sapiens) (Q9HC16 whole entry, looked up): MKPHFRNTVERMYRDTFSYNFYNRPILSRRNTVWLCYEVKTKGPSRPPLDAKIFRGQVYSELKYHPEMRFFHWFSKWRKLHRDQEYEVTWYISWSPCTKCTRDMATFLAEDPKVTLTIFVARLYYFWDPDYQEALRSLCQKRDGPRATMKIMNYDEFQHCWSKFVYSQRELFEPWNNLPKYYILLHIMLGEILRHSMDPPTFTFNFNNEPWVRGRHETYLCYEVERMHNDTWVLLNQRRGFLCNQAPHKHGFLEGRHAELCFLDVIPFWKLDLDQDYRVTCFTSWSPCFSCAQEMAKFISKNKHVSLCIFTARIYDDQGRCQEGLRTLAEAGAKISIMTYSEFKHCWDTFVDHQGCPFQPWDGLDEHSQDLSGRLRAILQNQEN
row,Compound,inhibition
1,CCOC(=O)C1CCN(S(=O)(=O)c2cc(F)ccc2OC)CC1,-1.04% (inactive)
2,COc1ccc(C2=NO[C@@H]3C(=O)N(Cc4ccccc4)C(=O)[C@H]23)cc1OC,-9.52% (inactive)
3,COc1cc(C2/C(=C(\O)c3ccc4c(c3)CC(C)O4)C(=O)C(=O)N2Cc2ccco2)ccc1O (stereo not given),-3.83% (inactive)
4,C/C(=C(\C#N)C(=O)NCCCN1CCOCC1)N(C)C,-7.59% (inactive)
5,COCCn1c(CN2CCC(Cc3ccccc3)CC2)nc2c1c(=O)n(C)c(=O)n2C,-4.86% (inactive)
6,COc1cc(/C=N/n2c(C)n[nH]c2=S)ccc1OCc1ccccc1,9.64% (inactive)
7,Cc1nc2scc(-c3cccs3)c2c(=O)n1N,42.5% (active)
8,O=C1CC(N2CCN(c3ccc(F)cc3)CC2)C(=O)N1c1ccccc1 (stereo not given),-7.4% (inactive)
9,COc1ccc2c(c1)C(=O)Nc1cc(Cl)ccc1N2,-7.65% (inactive)
10,CC1=C/C(=N\OS(=O)(=O)c2ccccc2)C=CC1=O,71.9% (active)
11,CCNC(=O)CC1C(=O)N(c2ccc(F)cc2)C(=O)N1CCc1sccc1C (stereo not given),-6.98% (inactive)
12,O=C(CCn1c(=O)oc2ccccc21)Nc1ccon1,-6.36% (inactive)
13,COC(=O)c1c(C)c(C)nc(N)c1C#N,-1.41% (inactive)
14,Cn1c2ccccc2c(=O)c2c(=O)n(Cc3ccco3)c(COc3ccccc3)nc21,52.8% (active)
15,CCOc1cc(C(=S)N2CCOCC2)ccc1O,51.9% (active)
16,COc1cccc(NC(=O)CN(C)C(=O)CSCc2nc3scc(-c4cccs4)c3c(=O)[nH]2)c1,-7.77% (inactive)
17,CC(C)NC(=O)c1ccc(Sc2ccccc2)c([N+](=O)[O-])c1,-2.3% (inactive)
18,Cc1ccc(CN2CCN(/N=C/c3ccco3)CC2)c(C)c1,-10.3% (inactive)
19,Cc1ccc(-n2c(-c3ccc(Cl)cc3)n[nH]c2=S)cc1,11.5% (inactive)
20,CCN(CC)CC(=O)Nc1sc2c(c1C(=O)c1ccccc1C)CCC2,1.14% (inactive)

row,Compound,inhibition
1,S=c1[nH]cc(-c2ccc(Cl)cc2)n1-c1ccccc1,-4.18% (inactive)
2,COc1ccc(C)cc1NC(=O)CCS(=O)(=O)c1cccc2nonc12,-1.32% (inactive)
3,COc1ccc(OC)c(NC(=O)c2sc3nc(C)cc(C)c3c2N)c1,-11% (inactive)
4,S=c1[nH]nc(-c2cccs2)n1/N=C/c1cn(-c2ccccc2)nc1-c1ccc(Cl)cc1,-2.77% (inactive)
5,COc1ccc(O)c(C(=O)c2cnc3c(c2)c(-c2ccc(F)cc2)c(C#N)c(=O)n3C)c1,-3.05% (inactive)
6,COC(=O)c1cccc(NC(=O)c2cccc(N3C(=O)CCC3=O)c2)c1,-9.31% (inactive)
7,CCCc1nc2scc(-c3ccc(C)cc3)c2c(=O)n1N,-7.79% (inactive)
8,O=c1[nH]c(CN2CCN(S(=O)(=O)c3ccc4c(c3)OCCO4)CC2)nc2sc3c(c12)CCCC3,-9.39% (inactive)
9,Cc1ccsc1/C=N/n1c(=S)[nH]nc(C)c1=O,-0.898% (inactive)
10,CCC(CC)c1nnc(NC(=O)C2CCN(C(=O)c3ccco3)CC2)s1,43.5% (active)
11,O=C(Cn1cnc([N+](=O)[O-])n1)NCCc1ccccc1,61.5% (active)
12,COc1ccc(OC)c(-n2c(-c3ccn[nH]3)n[nH]c2=S)c1,6.84% (inactive)
13,Cc1ccc(C)c(N2CCN(C(=O)CCc3nc(-c4cccc(C(F)(F)F)c4)no3)CC2)c1,2.36% (inactive)
14,CCC1Sc2ccc(S(=O)(=O)CCC(=O)NCc3cccs3)cc2NC1=O (stereo not given),-2.6% (inactive)
15,Cc1ccc(-n2c(N)c(C(=O)N3CCOCC3)sc2=S)c(C)c1,10.5% (inactive)
16,O=C1C=CC(=O)N1c1ccc(N2CCCCC2)cc1,56.8% (active)
17,COCc1c(N)c(C)nc(Cl)c1C#N,66.3% (active)
18,Cc1cc(C)n(C(=O)c2ccc(C)c(S(=O)(=O)N3CCOCC3)c2)n1,0.652% (inactive)
19,COC(=O)c1cccc(N(C(=O)c2ccco2)C(C(=O)NC2CCCC2)c2ccco2)c1 (stereo not given),0.606% (inactive)
20,CCCN1C2CCCC1CC(NC(=O)NC13CC4CC(CC(C4)C1)C3)C2 (stereo not given),-7.31% (inactive)

row,Compound,inhibition
1,COc1c(C(C)C)oc2cc3oc(=O)ccc3cc12,-10.3% (inactive)
2,Cc1[nH]c2ccccc2c1C(=O)CN1CC(C)CC(C)C1 (stereo not given),-4.14% (inactive)
3,Cc1nc([N+](=O)[O-])nn1C12CC3CC(CC(Br)(C3)C1)C2,59.1% (active)
4,COc1ccccc1OCC(=O)Nc1c2c(nn1-c1ccc(F)cc1)CS(=O)(=O)C2,-3.56% (inactive)
5,COc1ccc(CCNC(=O)CS(=O)(=O)Cc2nc(-c3ccc(C)cc3)oc2C)cc1OC,-6.41% (inactive)
6,Cc1ccc(C)c(S(=O)(=O)Nc2cc(C)on2)c1,-6.75% (inactive)
7,CCOC(=O)NC(=O)C(=CNc1cccc(OC)c1)C(=O)NC(=O)OCC,-5.67% (inactive)
8,CCN(CC)C(=O)CSC(Nc1cccc(F)c1)=C(C#N)C#N,-2.9% (inactive)
9,COc1ccc(C(=O)CC(=O)C(=O)Nc2cc([N+](=O)[O-])ccc2OC)cc1,-6.63% (inactive)
10,O=C(CSc1nc2[nH]ncc2c(=O)[nH]1)Nc1ccc(F)cc1,-9.68% (inactive)
11,Cc1cc(-c2ccccc2)nc(N2CCC(C(=O)NC34CC5CC(CC(C5)C3)C4)CC2)n1,-9.15% (inactive)
12,CNS(=O)(=O)c1ccc(NC(=O)Nc2ccc3c(c2)OCO3)cc1,-9.95% (inactive)
13,CCc1ccc2nc3sc(C(=O)Nc4nnc(CC)s4)c(N)c3cc2c1,-0.825% (inactive)
14,CCOc1ccc(Br)cc1S(=O)(=O)Nc1cccc(S(=O)(=O)N(CC)CC)c1,-8.57% (inactive)
15,CC(C)(C)c1nnc(NC(=O)C2c3ccccc3Oc3ccccc32)s1,53.3% (active)
16,CCOC(=O)c1ccc(Nc2cc3ccccc3c(=O)[nH]2)cc1,-6.08% (inactive)
17,COc1ccccc1-n1c(-c2cc(-c3ccco3)[nH]n2)n[nH]c1=S,66.2% (active)
18,S=c1[nH]nc(-c2cccs2)n1/N=C/c1cccs1,27.3% (inactive)
19,COc1ccc2[nH]c(C(=O)N3CCN(C)CC3)c(C)c2c1,-7.04% (inactive)
20,O=C(C1CC(=O)N(C2CCCCC2)C1)N1CCN(c2ccccc2)CC1 (stereo not given),-5.67% (inactive)
